Results published in article PMC5540273 (PLoS ONE, 2017).

Tests used:
Details in all cases: concentration: 1 μM, replicates: in singlicate; n = 1
[1] = system: T1, SNARK
T1 construct: gene NUAK2

[2] = system: SNRK
[3] = system: SRC
[4] = system: SRMS
[5] = system: SRPK1
[6] = system: SRPK2
[7] = system: SRPK3
[8] = system: STK16
[9] = system: STK33
[10] = system: STK35
[11] = system: STK36
[12] = system: STK39
[13] = system: SYK
[14] = system: SgK110
[15] = system: T2, TAK1
T2 construct: gene MAP3K7

[16] = system: TAOK1
[17] = system: TAOK2
[18] = system: TAOK3
[19] = system: TBK1
[20] = system: TEC
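Also: KINOMEscan kinase panel screen.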

Compound | %Inh [1] [%] | %Inh [2] [%] | %Inh [3] [%] | %Inh [4] [%] | %Inh [5] [%] | %Inh [6] [%] | %Inh [7] [%] | %Inh [8] [%] | %Inh [9] [%] | %Inh [10] [%] | %Inh [11] [%] | %Inh [12] [%] | %Inh [13] [%] | %Inh [14] [%] | %Inh [15] [%] | %Inh [16] [%] | %Inh [17] [%] | %Inh [18] [%] | %Inh [19] [%] | %Inh [20] [%]
COC(=O)Nc1nc2cc(Oc3ccc(NC(=O)Nc4cc(C(F)(F)F)ccc4F)cn3)ccc2[nH]1.Cl.Cl [GW681170] | 14 | 0 | 29 | 0 | 25 | 8 | 0 | 17 | 55 | 0 | 0 | 3 | 16 | 0 | 79 | 0 | 0 | 0 | 19 | 0
O=C(Nc1cccc(Oc2ccc3nc(NC(=O)C4CC4)cn3n2)c1)c1ccccc1C(F)(F)F | 0 | 0 | 5 | 0 | 59 | 14 | 48 | 17 | 0 | 3 | 4 | 11 | 0 | 0 | 0 | 0 | 34 | 0 | 39 | 5
O=C(O)C(F)(F)F.O=C(O)C(F)(F)F.O=c1[nH]ccc2nc(N[C@@H]3CCCNC3)nc(Nc3ccc(S(=O)(=O)N4CCOCC4)cc3)c12 [GSK2177277] | 99.6 | 72 | 96.7 | 0 | 100 | 65 | 95.2 | 99.3 | 98.6 | 98 | 26 | 90.6 | 93.1 | 95 | 99.9 | 99.8 | 82 | 99.5 | 90 | 38
COc1cccc(NC(=O)NC2CCN(c3ccnc(Nc4cc(OC)c(OC)c(OC)c4)n3)C2)c1 (stereo not shown) [GSK1379763] | 33 | 0 | 10 | 0 | 61 | 0 | 0 | 77 | 0 | 3 | 0 | 0 | 28 | 0 | 0 | 0 | 0 | 0 | 38 | 5
Cl.Cl.NCC(NCc1ccc(-c2ccnc3[nH]ccc23)s1)c1ccccc1 (stereo not shown) [GSK1321565] | 93.5 | 0 | 0 | 0 | 68 | 83 | 77 | 49 | 76 | 0 | 0 | 5 | 23 | 8 | 44 | 26 | 0 | 0 | 8 | 0
COc1ccc(Nc2nccc(N3CCC(NC(=O)Nc4cccc(OC)c4)C3)n2)cc1 (stereo not shown) [GSK1379742] | 0 | 0 | 5 | 0 | 12 | 0 | 0 | 0 | 0 | 2 | 0 | 5 | 25 | 0 | 0 | 0 | 0 | 0 | 6 | 1
O=c1[nH]cc(-c2ccc(N3CCOCC3)cc2)c2sc(-c3cn[nH]c3)cc12 [GSK2276055] | 15 | 0 | 0 | 8 | 17 | 0 | 0 | 35 | 0 | 0 | 0 | 3 | 0 | 0 | 53 | 68 | 5 | 21 | 25 | 0
COc1cccc(-c2ccc3c(NC(=O)C4CC4)n[nH]c3n2)c1 [SB-710903] | 0 | 0 | 0 | 0 | 10 | 50 | 0 | 26 | 0 | 0 | 0 | 17 | 19 | 0 | 0 | 30 | 4 | 0 | 13 | 0
c1ccc(Oc2ccc(Nc3ccnc4cc(-c5ccc(CNCCN6CCOCC6)o5)ccc34)cc2)nc1 [GW567145] | 6 | 0 | 22 | 87 | 0 | 58 | 0 | 2 | 21 | 48 | 0 | 1 | 14 | 0 | 0 | 0 | 0 | 0 | 1 | 39
COc1cccc(C(=O)Nc2cccc(Oc3ccc4nc(NC(=O)C5CC5)cn4n3)c2)c1 | 5 | 8 | 94.1 | 20 | 40 | 29 | 0 | 0 | 10 | 0 | 0 | 0 | 12 | 0 | 0 | 34 | 58 | 0 | 48 | 9
O=C(Nc1cccc(-c2nn3ncccc3c2-c2ccnc(Nc3ccccc3)n2)c1)c1c(F)cccc1F [GSK198271] | 32 | 45 | 62 | 94.9 | 32 | 0 | 0 | 7 | 0 | 79 | 100 | 0 | 37 | 0 | 0 | 90 | 93.2 | 97.3 | 0 | 95.4
CC(C)c1nc(-c2cccc(NS(=O)(=O)c3c(F)cccc3F)c2F)c(-c2ccnc(Nc3ccc(N4CCOCC4)nc3)n2)s1 [GSK2008607] | 29 | 0 | 100 | 99.5 | 38 | 0 | 0 | 46 | 83 | 36 | 100 | 48 | 85 | 0 | 76 | 10 | 71 | 19 | 51 | 85
CCS(=O)(=O)c1ccc(OC)c(Nc2nccc(-c3c(-c4cccc(NC(=O)c5c(F)cccc5F)c4)nn4ncccc34)n2)c1 [GSK326180] | 0 | 0 | 0 | 99.3 | 24 | 0 | 0 | 25 | 7 | 0 | 99.7 | 16 | 4 | 0 | 0 | 0 | 0 | 0 | 21 | 4
Nc1ncc(-c2cccnc2)c2scc(-c3ccc4c(c3)CCN4C(=O)Cc3ccccc3)c12 [GSK683281] | 4 | 1 | 37 | 8 | 32 | 0 | 28 | 4 | 20 | 0 | 87 | 4 | 34 | 1 | 7 | 0 | 4 | 0 | 14 | 17
Oc1cc(Nc2ccnc3cc(I)ccc23)ccc1F [GW552771] | 0 | 0 | 67 | 0 | 21 | 0 | 9 | 0 | 0 | 5 | 0 | 21 | 19 | 0 | 0 | 0 | 0 | 0 | 0 | 12
NCCCC(NC(=O)c1cc(Br)c(-c2ccnc3[nH]ccc23)s1)c1ccccc1.O=C(O)C(F)(F)F.O=C(O)C(F)(F)F (stereo not shown) [GSK1287544] | 88 | 6 | 0 | 0 | 70 | 12 | 57 | 60 | 91.5 | 0 | 0 | 0 | 0 | 58 | 0 | 34 | 0 | 0 | 0 | 0
CN(c1ccc(NC(=O)Nc2cc(C(F)(F)F)ccc2F)cc1)c1ccnc(Nc2ccc(S(N)(=O)=O)cc2)n1 [GW809893] | 0 | 5 | 99.7 | 0 | 18 | 0 | 20 | 12 | 81 | 10 | 0 | 0 | 91.9 | 0 | 60 | 53 | 86 | 79 | 29 | 0
